Values without a mark were called inactive. The call rests on the fitted dose curve; in most records, active means well fitted curve in the direction sought with a large enough effect; inconclusive means small, poorly fitted or top-dose-only effect, or another doubt; inactive means no such curve, though single readings can be large; an effect the other way counts as inactive or inconclusive. Results filed as inconclusive are left out.

Tested on in one test: not listed separately
Nature of the test: qHTS for Inhibitors of ATXN expression: Validation of Cytotoxic Assay (AID 588349). Further: on the % scale 0 is the no-effect control and ±100 the full control effect. The following applies: cytotoxicity counter-screen for ATXN expression inhibitors, cell viability; series mostly up to 57.1 µM; activity change, negative = cytotoxicity: at the top concentration. In short, it runs like this: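 Titrated compounds are added to cultured HEK293 cells, which are then held at 37 degrees C for 72 hr; loss of intracellular ATP, measured with CellTiter Glo, indicates toxicity.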
For orientation: qHTS replaces the single test concentration by a dilution series.
Take `Oc1ccc(-c2nc(-c3ccc(F)cc3)c(-c3ccncc3)[nH]2)cc1`: the “activity change, negative = cytotoxicity” value is -28.6%.
Consider `COc1cc2nc(N3CCN(C(=O)C4CCCO4)CC3)nc(N)c2cc1OC` (stereo not given), for which the “activity change, negative = cytotoxicity” value was -7.78%.
On the same count and under the same terms, the value for `Cc1c(OCC(F)(F)F)ccnc1CS(=O)c1nc2ccccc2[nH]1` (stereo not given) was -16.6%; that for `O=C(CCc1ccc(O)cc1)c1c(O)cc(O)cc1O` was -20.2%.
The same measure, in the same setting: the value for `O=c1cc(N2CCOCC2)oc2c(-c3ccccc3)cccc12` was -9.78%.
For the compound `NCCCCNCCCN`, the “activity change, negative = cytotoxicity” value was -0.863%.
Still for that read-out and setting: next, `OC(CN1CCN(c2cccc(Cl)c2)CC1)C(c1ccccc1)c1ccccc1` (stereo not given): -14%; `CN(C)CCCC1(c2ccc(F)cc2)OCc2cc(C#N)ccc21` (stereo not given): -29.1%.
The same measure, in the same setting: the value for `Cc1cccc(C#Cc2ccccc2)n1` was -7.7%.
The same measure, in the same setting: the value for `Oc1ccc2ccccc2c1SSc1c(O)ccc2ccccc12` was -9.93%.
For the compound `O=c1c(O)c(-c2ccc(O)cc2O)oc2cc(O)cc(O)c12`, the “activity change, negative = cytotoxicity” value was -24.8%.
As to `O=C(O)c1cccnc1Nc1cccc(C(F)(F)F)c1`, the “activity change, negative = cytotoxicity” value is -13.5%.
Turning to `NNc1nncc2ccccc12`, the “activity change, negative = cytotoxicity” value is -16.4%.
The same measure, in the same setting: the value for `Cc1cc(O)c2c(c1)C(=O)c1cc(O)cc(O)c1C2=O` was -22.3%; that for `CC1(C)NC(=O)N(c2ccc([N+](=O)[O-])c(C(F)(F)F)c2)C1=O` was 8.58%; that for `COc1cc2c(cc1OC)C1CC(=O)C(CC(C)C)CN1CC2` (stereo not given) was -8.31%.
`O=C1NC(=O)C(c2ccccc2[N+](=O)[O-])=C1Nc1ccc(O)c(Cl)c1`: the “activity change, negative = cytotoxicity” value was -26.5%.
Same read-out and setting: next, `O=C(c1ccccc1)c1ccc2n1CCC2C(=O)O` (stereo not given): -10.8%; `COc1ccccc1N1CCN(CCN(C(=O)C2CCCCC2)c2ccccn2)CC1`: -5.23%; `C[C@@H](N)C1CCC(C(=O)Nc2ccncc2)CC1` (stereo not given in full): -9.83%.
For `O=c1ccc2ccc(O)c(O)c2o1`, the “activity change, negative = cytotoxicity” value was -19.7%.
For `CCOC(=O)C(C)Oc1cccc2c(=O)n(CC(=O)Nc3ccc4c(c3)OCCO4)ccc12` (stereo not given), the “activity change, negative = cytotoxicity” value is -13.8%.
Still for that read-out and setting: the value for `Nc1ccn([C@@H]2O[C@H](CO)[C@@H](O)C2O)c(=O)n1` (stereo not given in full) was -4.02%; that for `COc1ccc2cc([C@H](C)C(=O)O)ccc2c1` was -8.98%.
Same read-out and setting: the value for `O=C1c2c(O)cc(O)cc2OC(c2ccc(O)c(O)c2)C1O` (stereo not given) was 1.3%; that for `CNC[C@H](O)c1ccc(O)c(O)c1` was -22.9%.

Tested on in a further test: not listed separately
Nature of the test: qHTS for Inhibitors of ATXN expression: Validation (AID 588378). Further: on the % scale 0 is the no-effect control and ±100 the full control effect; nearly all actives have a fitted effect of over 75% in size. To be noted: cell-based ATXN2 expression reporter assay, luminescence; series mostly up to 57.1 µM; activity change, negative = inhibition: at the top concentration. In short, it runs like this: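 Luciferase luminescence (Bright-Glo) from an ATXN2-FFLuc HEK293 line after 24 h compound exposure at 37 °C, preceded by a CellTiter-Fluor fluorescence viability read. Serial dilutions of a reference ATXN2 inhibitor and a luciferase inhibitor served as controls.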
Turning to `O=Nc1c(-c2c(O)[nH]c3cc(Br)ccc23)[nH]c2ccccc12`, the “activity change, negative = inhibition” value was 12.9%.
Same read-out and setting: next, `Oc1ccc(-c2nc(-c3ccc(F)cc3)c(-c3ccncc3)[nH]2)cc1`: 2.08%.
Still for that read-out and setting: the value for `COc1cc2nc(N3CCN(C(=O)C4CCCO4)CC3)nc(N)c2cc1OC` (stereo not given) was 25.9%; that for `O=C(CCc1ccc(O)cc1)c1c(O)cc(O)cc1O` was -3.48%.
Same read-out and setting: the value for `O=c1cc(N2CCOCC2)oc2c(-c3ccccc3)cccc12` was 29.3%; that for `NCCCCNCCCN` was 14.8%; that for `OC(CN1CCN(c2cccc(Cl)c2)CC1)C(c1ccccc1)c1ccccc1` (stereo not given) was -4.42%.
As for `Cc1cccc(C#Cc2ccccc2)n1`, the “activity change, negative = inhibition” value was 64.5%.
Still for that read-out and setting: the value for `Oc1ccc2ccccc2c1SSc1c(O)ccc2ccccc12` was -11.3%; that for `O=c1c(O)c(-c2ccc(O)cc2O)oc2cc(O)cc(O)c12` was -16.3%; that for `O=C(O)c1cccnc1Nc1cccc(C(F)(F)F)c1` was 35.5%.
The same measure, in the same setting: next, `NNc1nncc2ccccc12`: 16.1%; `Cc1cc(O)c2c(c1)C(=O)c1cc(O)cc(O)c1C2=O`: 13%.
On the same count and under the same terms, next, `CC1(C)NC(=O)N(c2ccc([N+](=O)[O-])c(C(F)(F)F)c2)C1=O`: -12.1%; `COc1cc2c(cc1OC)C1CC(=O)C(CC(C)C)CN1CC2` (stereo not given): 7.11%.
As for `O=C1NC(=O)C(c2ccccc2[N+](=O)[O-])=C1Nc1ccc(O)c(Cl)c1`, the “activity change, negative = inhibition” value was 7.83%.
Same read-out and setting: next, `O=C(c1ccccc1)c1ccc2n1CCC2C(=O)O` (stereo not given): 24.2%; `COc1ccccc1N1CCN(CCN(C(=O)C2CCCCC2)c2ccccn2)CC1`: -16.8%.
The same measure, in the same setting: the value for `C[C@@H](N)C1CCC(C(=O)Nc2ccncc2)CC1` (stereo not given in full) was -3.25%.
The same measure, in the same setting: next, `O=c1ccc2ccc(O)c(O)c2o1`: -25.3%; `CCOC(=O)C(C)Oc1cccc2c(=O)n(CC(=O)Nc3ccc4c(c3)OCCO4)ccc12` (stereo not given): 1.71%; `COc1ccc2cc([C@H](C)C(=O)O)ccc2c1`: -14.1%.
Regarding `O=C1c2c(O)cc(O)cc2OC(c2ccc(O)c(O)c2)C1O` (stereo not given), the “activity change, negative = inhibition” value is 5.84%.
The same measure, in the same setting: the value for `CNC[C@H](O)c1ccc(O)c(O)c1` was -10.5%.

The target of another test is DNA dC->dU-editing enzyme APOBEC-3G (Homo sapiens) (UniProt Q9HC16). Nature of the test: qHTS for inhibitors of Vif-A3G interactions: Validation (AID 588379). Further: 0% is about no effect. To be noted: Vif-A3G protein interaction assay; series mostly up to 46.1 µM; activity change, negative = inhibition: at the top concentration. In short, it runs like this: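 Yellow fluorescence (Ex 488, Em 500-530) of Vif-coexpressing HeLa A3G-eYFP cells, scanned by Acumen cytometer, reports blocked A3G degradation. Cells plated at 700/well overnight at 37 deg C before compound addition, then a further overnight compound incubation at 37 deg C.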
DNA dC->dU-editing enzyme APOBEC-3G (Homo sapiens), sequence (Q9HC16 whole entry, looked up): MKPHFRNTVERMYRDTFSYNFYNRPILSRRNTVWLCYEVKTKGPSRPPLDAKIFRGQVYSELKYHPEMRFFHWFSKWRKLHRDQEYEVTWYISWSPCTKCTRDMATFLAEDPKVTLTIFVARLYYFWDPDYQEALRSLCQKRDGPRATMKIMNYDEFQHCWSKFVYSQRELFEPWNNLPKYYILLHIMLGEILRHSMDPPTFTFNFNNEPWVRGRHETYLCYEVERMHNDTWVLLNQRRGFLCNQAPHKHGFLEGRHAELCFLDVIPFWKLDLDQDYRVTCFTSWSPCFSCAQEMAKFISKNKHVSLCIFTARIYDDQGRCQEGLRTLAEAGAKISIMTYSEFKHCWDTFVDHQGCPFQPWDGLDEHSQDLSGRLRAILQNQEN
`O=C(CCc1ccc(O)cc1)c1c(O)cc(O)cc1O`: the “activity change, negative = inhibition” value was -3.48%.
On the same count and under the same terms, the value for `O=c1cc(N2CCOCC2)oc2c(-c3ccccc3)cccc12` was -4.53%; that for `NCCCCNCCCN` was -5.67%; that for `OC(CN1CCN(c2cccc(Cl)c2)CC1)C(c1ccccc1)c1ccccc1` (stereo not given) was -0.727%.
Same read-out and setting: the value for `Cc1cccc(C#Cc2ccccc2)n1` was -0.473%; that for `O=c1c(O)c(-c2ccc(O)cc2O)oc2cc(O)cc(O)c12` was 0.309%.
Consider `CC1(C)NC(=O)N(c2ccc([N+](=O)[O-])c(C(F)(F)F)c2)C1=O`, for which the “activity change, negative = inhibition” value was 3.31%.
As to `O=C1NC(=O)C(c2ccccc2[N+](=O)[O-])=C1Nc1ccc(O)c(Cl)c1`, the “activity change, negative = inhibition” value was -4.1%.
For `O=C1c2c(O)cc(O)cc2OC(c2ccc(O)c(O)c2)C1O` (stereo not given), the “activity change, negative = inhibition” value is 2.38%.
Same read-out and setting: the value for `CNC[C@H](O)c1ccc(O)c(O)c1` was 3.29%.

The values are drawn from PubChem BioAssay (NCATS).
